NTR1 ag = activates human neurotensin receptor 1; P30989; NTR1-U2OS beta-arrestin-GFP spot imaging, agonist mode; activation, % at 20 µM; 0.17% of 330,000 active; AID 493036;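 active = activation at or above 40% of the spot to cytoplasm intensity ratio, with at least 20 cells analyzed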;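 note: 0% = DMSO without peptide and 100% = 100 nM NTR1 peptide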
Target sequence (P30989 whole entry, looked up): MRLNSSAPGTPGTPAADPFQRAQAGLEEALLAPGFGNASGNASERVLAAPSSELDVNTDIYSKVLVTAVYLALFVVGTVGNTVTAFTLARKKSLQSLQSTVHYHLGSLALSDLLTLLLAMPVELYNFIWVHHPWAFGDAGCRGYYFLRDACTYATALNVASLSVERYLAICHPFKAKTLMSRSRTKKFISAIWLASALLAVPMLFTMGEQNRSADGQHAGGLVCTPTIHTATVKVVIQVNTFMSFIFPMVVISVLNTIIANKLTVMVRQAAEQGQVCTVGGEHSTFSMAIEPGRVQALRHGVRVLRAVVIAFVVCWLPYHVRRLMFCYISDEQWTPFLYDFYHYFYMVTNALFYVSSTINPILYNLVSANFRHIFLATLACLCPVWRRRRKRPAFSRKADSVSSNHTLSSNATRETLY
B2AR ag = human beta-2 adrenergic receptor agonism by FAP; Am2.2-beta2AR cells, FAP receptor internalization, flow cytometry; response, % (test concentration not listed); 0.43% of 340,000 active; AID 504454;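 active = response above a set limit, near 3 SD of response in nonfluorescent compounds, cut at about 42% in these data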
ABHD5 PLIN5 PPI = ABHD5-PLIN5 protein interaction inhibition. Q00G26+Q8WTS1. 0.78% of 360,000 active. inhibition, % at 4 µM. Split G. princeps luciferase complementation, luminescence, 4 h;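 active = inhibition above the mean inhibition across every tested compound plus 3 SD, cut at about 22% in these data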;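 note: 0% = DMSO only wells and the 100% control is not disclosed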
HTR2A ag = agonists of mouse serotonin 5-HT2A receptor (HTR2A); P35363; CHO-K1 mHTR2A beta-arrestin complementation, luminescence; percent of 30 µM serotonin response; activation, % at 7.6 µM; 0.66% of 360,000 active; AID 624169;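 active = activation above a run cutoff, the mean activation of all tested compounds plus 3 SD, cut at about 14% in these data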;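 note: 0% = plate median of compound wells and 100% = 30 µM serotonin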
Granule exo inh = blocks lytic granule exocytosis; TALL-104 LAMP-1 surface exposure, flow cytometry; cells stimulated with thapsigargin and PMA; inhibition, % at 10 µM; 0.66% of 360,000 active; AID 651702;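 active = inhibition above about 55%, limit read from the data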
OPRM1 ag = OPRM1 agonism in mouse HTR2A counterscreen; shares compounds with HTR2A ag; U2OS OPRM1 beta-arrestin PathHunter, luminescence; DMSO 0%, DAMGO 9.3 µM 100%; activation, % at 9.3 µM; 5.3% of 2,300 active; AID 624380;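 active = mean activation above the mean of DMSO-only wells plus 3 SD, cut at about 0.5% in these data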
m5-HT2A ag conf = confirmation of mouse HTR2A serotonin receptor agonists; shares compounds with HTR2A ag; CHO-K1 PathHunter beta-arrestin recruitment, luminescence; DMSO 0%, 30 µM serotonin 100%; activation, % at 7.6 µM; 19% of 2,300 active;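 active = mean activation across triplicates above the hit threshold derived in the original primary screen, cut at about 15% in these data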
Starred values were filed as active, the others as inactive; / = no result shown. Rows were chosen to be rich in hits. Some 2.3% of all compounds tested hit in one or more screens of this group.

SMILES	NTR1 ag	B2AR ag	ABHD5 PLIN5 PPI	HTR2A ag	Granule exo inh	OPRM1 ag	m5-HT2A ag conf
NC1=C(Cl)C(=O)c2ccccc2C1=O	/	3.2	-16.3	17.4*	6.9	0.0	-2.9
COc1ccc(/C=N/NC(=O)c2c(C)nc3ccccn23)cc1[N+](=O)[O-]	0.9	1.4	-7.4	-3.6	-9.0	/	/
NC[C@H](O)c1ccc(O)c(O)c1	5.1	/	-9.1	35.6*	0.3	-0.1	143.3*
CSCC[C@H](NC(=O)[C@@H]1Cc2c([nH]c3ccccc23)C2c3ccccc3C(=O)N21)C(=O)NCC1CCCO1 (some centres not stated)	-1.2	-15.1	-8.2	-2.2	-0.4	/	/
COc1ccc(CCNC(=O)C(=O)NCC2CCCN2S(=O)(=O)c2ccccc2)cc1 (configuration not stated)	2.5	12.4	3.9	15.9*	-0.1	-0.4	0.3
CC(=O)N1CCc2cc(C(=O)CN3CCN(c4ccccn4)CC3)ccc21	1.8	-16.8	1.0	18.0*	0.4	-0.7	116.5*
CCS(=O)(=O)c1nc(S(=O)(=O)c2ccc(C)cc2)c(N2CCCC2)s1	-2.1	-9.8	9.9	-9.0	2.5	/	/
COc1ccc(NC(=O)CNS(=O)(=O)c2cccs2)cc1	1.6	-1.1	-1.9	24.4*	0.3	-0.5	-0.7
C=C1CC2C3CC[C@@]4(OCOC45COCO5)[C@@]3(C)C(O)CC2[C@@]2(C)CCC(=O)C=C12 (some centres not stated)	3.8	10.7	2.8	14.7*	5.1	-0.6	-1.0
Cc1ccc(NC(=O)CN2C(=O)N/C(=C/c3ccc(C)s3)C2=O)cc1	-0.8	-5.5	-1.4	-1.1	-2.2	/	/
COc1cc(C(=O)O)ccc1O	-1.7	-8.0	4.2	27.7*	7.1	-0.6	-0.8
O=C(CC(C(=O)O)c1ccc(F)cc1)c1ccc(Cl)cc1 (configuration not stated)	0.4	-2.3	4.3	-1.4	-11.1	/	/
CN(Cc1cn(-c2ccccc2)nc1-c1ccc(Cl)cc1)C(=O)CCC(=O)O	-0.2	-15.5	9.7	1.7	1.5	/	/
COC(=O)CSc1[nH]c(=O)cc(C)c1C#N	0.2	4.8	-2.5	17.1*	3.8	-0.5	-2.7
O=C1c2ccccc2C(=O)N1CCC#Cc1ccc2cc(CCCO)oc(=O)c2c1	-2.7	-3.1	1.5	8.1	-0.2	/	/
COCC1CCCCN1C(=O)c1cc(COc2ccc3ncccc3c2)on1 (configuration not stated)	0.2	-13.3	2.4	19.7*	-4.2	-0.5	0.2
CCCCCCn1cc(CN2CC(N3CCCC3)CS2(=O)=O)nn1 (configuration not stated)	/	/	0.0	20.3*	11.2	-0.6	-4.3
O=C(O)C1CC1C(=O)N1CCN(c2ccc(Cl)c(Cl)c2)CC1 (configuration not stated)	-2.0	2.7	12.4	35.5*	0.6	-0.7	18.6*
CN(C)CCN1CCN(C2CN(Cc3cn(Cc4ccccc4)nn3)S(=O)(=O)C2)CC1 (configuration not stated)	/	/	4.4	19.6*	0.9	-0.7	-2.5
COc1ccc(NC(=O)CCCn2cnc3ccccc3c2=O)c(OC)c1	-1.6	0.7	6.6	-1.3	-3.2	/	/
Cn1c(=O)c2c3c(sc2n2c(SCc4ccccc4)nnc12)CCCC3	15.8	/	/	/	/	/	/
O=C(CN1CCN(c2ccccn2)CC1)Nc1cccc(S(=O)(=O)N2CCCC2)c1	-0.6	1.6	3.5	19.4*	0.5	0.2	69.1*
CCOC(=O)C1(C)Oc2ccccc2C(C(=O)OC)=C1C(=O)OC (configuration not stated)	0.7	2.1	4.8	19.7*	-0.5	-0.7	-3.9
Cc1ccc(C(=O)OC(C)CN2CCN(C)CC2)cc1 (configuration not stated)	0.4	6.9	3.5	-1.4	-1.5	/	/
Cc1cccn2c(=O)c(/C=C(\C#N)C(=O)NC3CCS(=O)(=O)C3)c(N3CCC(C)CC3)nc12 (configuration not stated)	-1.0	-13.4	6.0	0.0	1.1	/	/
SMILES	NTR1 ag	B2AR ag	ABHD5 PLIN5 PPI	HTR2A ag	Granule exo inh	OPRM1 ag	m5-HT2A ag conf
CC(=O)Nc1nonc1-c1nc2ccccc2n1CCC(C)C	4.8	-5.3	-4.2	-5.5	9.0	/	/
Cc1cc(NC(=O)CSc2nnc(-c3ccc(S(=O)(=O)N4CCCC4)cc3)n2C)no1	0.8	-1.4	-5.8	18.4*	-0.4	-0.7	-4.7
COc1ccc(-c2cc(C(=O)N3CCCC3)no2)cc1OC	-0.2	0.8	-16.3	22.5*	-9.0	-0.5	0.6
O=C1OC(N2CCN(c3ccccn3)CC2)c2ccccc21 (configuration not stated)	4.9	4.8	3.1	14.7*	1.1	-0.6	22.6*
CN1CCc2cccc3c2[C@@H]1Cc1ccc(O)c(O)c1-3	-0.4	-2.9	-5.6	37.8*	73.9*	-0.2	97.3*
CCOC(=O)C1CCCN(S(=O)(=O)c2ccc(OC)cc2)C1 (configuration not stated)	-0.2	5.1	2.9	23.6*	3.9	-0.6	-2.7
O=C(Nc1ccc(C(=O)O)cc1)/C(=C\c1ccccc1)NC(=O)c1ccccc1	-1.2	2.2	6.8	17.6*	-4.1	-0.5	-2.9
FC(F)(F)c1cccc(-c2cncc(N3CCN(CCN4CCCC4)CC3)n2)c1	/	/	2.5	-2.8	38.8	/	/
O=C(Nc1nc2ccccc2s1)C1CC(=O)N(c2ccc(Br)cc2)C1 (configuration not stated)	1.8	-11.0	-6.2	-3.6	-3.9	/	/
Cc1cccc(N2CCN(c3ccc(N4C(=O)CCCC4=O)cc3[N+](=O)[O-])CC2C)c1 (configuration not stated)	0.4	-5.8	-0.1	14.8*	3.0	-0.6	7.2
O=c1c2ccccc2nnn1CCc1ccccc1	/	/	3.2	5.6	-16.8	/	/
O=C(CCl)Nc1ccc(S(=O)(=O)NC2=NCCCCC2)cc1	2.2	5.0	1.7	1.5	1.6	/	/
CC(C(N)=O)N1c2cccc3cccc(c23)S1(=O)=O (configuration not stated)	2.1	7.3	-6.9	3.1	-7.0	/	/
Cc1c(C(=O)N2CCCCC2CCN2CCCC2=O)oc2c(F)cccc12 (configuration not stated)	2.0	2.1	6.7	2.2	-2.9	/	/
CCCNC(=O)c1cc(C2CCCCN2C(=O)c2cc(OC)c(C)c(OC)c2)on1 (configuration not stated)	/	/	7.2	16.5*	1.1	-0.6	-3.8
O=C(NCc1cccs1)C1CCCN1C(=O)Nc1cccc(F)c1 (configuration not stated)	0.0	-0.4	-4.9	16.6*	-1.6	-0.6	-4.5
Cc1c(NC(=O)CN2C(=O)c3ccc([N+](=O)[O-])cc3C2=O)c(=O)n(-c2ccccc2)n1C	-0.4	1.6	-1.2	17.2*	0.3	-0.5	-2.7

Compound activity deposited in PubChem BioAssay by several laboratories.
